An excerpt weighted towards active compounds, which were near 8.9% of everything screened.
DRD3 antagonist: qHTS of D3 Dopamine Receptor Antagonist: qHTS; D(3) dopamine receptor (Homo sapiens), P35462; D3R cells, DiscoveRx beta-arrestin luminescence, antagonist mode; stronger effect = lower value; max response, negative = inhibition, %; 2.5% of 360,000 active; AID 652054, 2013; in the data active = max response below about -50%; inconclusive = no clear call, values can overlap the other calls; also: % is scaled to controls: 0 for no effect and ±100 for the full control effect
Target sequence (P35462 whole entry, looked up): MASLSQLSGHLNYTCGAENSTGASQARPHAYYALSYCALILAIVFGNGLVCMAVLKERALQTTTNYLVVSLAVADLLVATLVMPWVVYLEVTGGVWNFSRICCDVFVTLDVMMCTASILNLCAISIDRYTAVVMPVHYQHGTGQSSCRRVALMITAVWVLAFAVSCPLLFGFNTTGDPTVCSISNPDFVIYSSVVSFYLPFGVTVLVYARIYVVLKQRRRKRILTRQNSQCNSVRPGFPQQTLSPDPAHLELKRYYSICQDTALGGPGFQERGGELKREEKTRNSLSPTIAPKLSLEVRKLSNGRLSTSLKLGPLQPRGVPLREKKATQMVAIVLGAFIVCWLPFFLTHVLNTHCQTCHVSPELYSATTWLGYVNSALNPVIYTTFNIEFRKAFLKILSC
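Cells plated overnight at 1500 cells/well, then exposed to library compounds with dopamine controls for 90 minutes at 37 degrees C. DiscoveRx reagent added for 30–60 minutes at room temperature; luminescence read, quantitative HTS format.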
KB-V1 MDR tox: qHTS assay for MDR1-selective chemotherapeutics: Primary screen using the drug-selected MDR subline cells KB-V1. KB-V1 MDR cells viability, CellTiter-Glo, 72 h. Potency, µM (highest dose often 46.1 µM), most hits filed as cytotoxic. 3.4% of 400,000 active; also: potency is read from the fitted curve at half-maximal effect; % is scaled to controls: 0 for no effect and ±100 for the full control effect; nearly all actives have a fitted effect of over 60% in size
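KB-V1 MDR subline cells in DMEM (phenol-red free, 10% FBS) exposed to compounds in qHTS concentration series for 72 h at 37 degrees C. Viability read by CellTiter-Glo luminescence; concentration-effect curves fitted after normalization and correction.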
MCF10A rerep: A quantitative high throughput screen for small molecules that induce DNA re-replication in MCF 10a normal breast cells; Potency, µM (series often up to 46.1 µM), for the others: top-dose activity, positive = re-replication, most hits filed as activators; MCF 10A DNA re-replication, Hoechst nuclear intensity, 48 h; AID 624296, 2012; 2.9% of 350,000 active; also: potency is read from the fitted curve at half-maximal effect; % of control where 0% means no effect; nearly all actives have a fitted effect of over 50% in size
DRD3 agonist: qHTS of D3 Dopamine Receptor Agonist: qHTS; 0.58% of 410,000 active; D3R DiscoveRx beta-arrestin cells, luminescence, 90 min; max activation, %; in the data active = max activation above about 30%; also: 0% is about no effect
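Agonist mode: compounds and dopamine controls were applied to plated cells for 90 min at 37 degrees C after an overnight attachment at 1500 cells/well. Luminescent read-out followed 30 - 60 minutes at room temperature with DiscoveRx detection reagent.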
SW480 rerep: A quantitative high throughput screen for small molecules that induce DNA re-replication in SW480 colon adenocarcinoma cells; AID 624297, 2012; SW480 DNA re-replication, Hoechst DNA content imaging, 48 h; 1.8% of 340,000 active; Potency, µM (series often up to 46.1 µM), for inactives: top-dose re-replication activation, hits mostly activators; also: potency is read from the fitted curve at half-maximal effect; % of control where 0% means no effect; nearly all actives have a fitted effect of over 55% in size
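Image-based read-out: total Hoechst fluorescence of nuclei (405 nm excitation, 500-530 nm emission), with hits raising the fraction of high-intensity nuclei. SW480 colon cells incubated 48 hr with compounds at 37 C.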
KB-3-1 tox: qHTS assay for MDR1-selective chemotherapeutics: Primary screen using the parental adenocarcinoma cell KB-3-1; KB-3-1 viability, CellTiter-Glo ATP luminescence, 72 h; Potency, µM (doses to about 46.1 µM), hits mostly cytotoxic; 1.4% of 400,000 active; AID 1347075, 2019; also: potency is read from the fitted curve at half-maximal effect; % is scaled to controls: 0 for no effect and ±100 for the full control effect; nearly all actives have a fitted effect of over 60% in size
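KB-3-1 cells, DMEM (no phenol red) + 10% FBS; compound by pin transfer, 72 h, 37 °C. Readout: CellTiter-Glo luminescence after 10 min. Data normalized, curve-fitted.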
An asterisk follows results filed as active; i = inactive; ? = inconclusive; . = no result shown. Unless noted, calls follow the shape of the dose curve; as a rule, active = well fitted curve in the direction sought with a large enough effect; inconclusive = small, poorly fitted or top-dose-only effect, or another doubt; inactive = no such curve, though single readings can be large; an effect the other way counts as inactive or inconclusive.

SMILES	DRD3 antagonist	KB-V1 MDR tox	MCF10A rerep	DRD3 agonist	SW480 rerep	KB-3-1 tox
c1ccc(-c2csc3ncnc(NCC4COc5ccccc5O4)c23)cc1 (stereo unspecified)	38	23µM*	26µM*	24	2%	1.6µM*
CC(C)c1ccc(S(=O)(=O)c2nnn3c2nc(N2CCCCC2)c2ccccc23)cc1	-4	i	0%	2	-3%	i
O=C(Nc1ccc(-n2nncc2-c2ccccc2)cc1)c1cccc(F)c1	.	i	.	3	.	i
O=S(=O)(NCc1ccc(F)cc1)c1ccc(N2CCCCS2(=O)=O)cc1	.	i	.	-3	.	?
CN1C(C(=O)c2ccccc2)=C(NC(=O)c2ccc(F)cc2)c2ccccc2S1(=O)=O	.	i	.	-9	.	i
Cn1c(C(=O)NCc2cccc(Cl)c2)cc2oc3ccccc3c21	.	i	.	-2	.	i
COc1cccc(CNC(=O)CCCN2C(=O)CSc3c2c(C)nn3-c2ccccc2)c1	.	i	.	-4	.	i
CN1C(=O)Cc2cc(S(=O)(=O)CCC(=O)Nc3ccc(Cl)cc3)ccc21	.	i	.	-17	.	i
Cc1nn(-c2ccccc2)c(C)c1C(=O)OCC(O)=C(C#N)c1nc2ccccc2[nH]1	24	i	18µM*	21	?	i
O=C(CSc1ccc(S(=O)(=O)N2CCCC2)cn1)Nc1ccc([N+](=O)[O-])cc1C(F)(F)F	5	5.2µM*	18%	6	4%	?
O=C(O)c1ccccc1OC(C(=O)Nc1cc(Cl)cc(Cl)c1)c1ccccc1 (stereo unspecified)	10	?	21µM*	3	?	i
CN(CC(=O)Nc1ccc(S(=O)(=O)N2CCCC2)cc1)Cc1cccc(Cl)c1Cl	17	18µM*	?	6	.	?
NC(CSC(c1ccccc1)(c1ccccc1)c1ccccc1)C(=O)O (stereo unspecified)	9	?	6.5µM*	2	6.5µM*	3.7µM*
Cc1ccc(CN2CCC(C(=O)NCCC(C)C)CC2)o1	-64*	i	-1%	-6	-3%	i
Cc1cccc(NC(=O)c2cc3c(=O)n(Cc4cccnc4)ccc3nc2C)c1	.	i	.	0	.	i
Cc1ccc(O)c(C(=O)c2cc(C#N)c(=O)n(-c3nccs3)c2)c1	3	?	12µM*	5	14%	?
Cc1cc2ncn(-c3ncnc4sc5c(c34)CCC(C)C5)c2cc1C (stereo unspecified)	30	13µM*	?	3	0%	i
Cc1cccc2nc(-c3cccnc3)c(Nc3ccccc3)n12	-13	18µM*	-8%	-7	3%	?
COc1ccc(C2CC(C(F)(F)F)n3nc(C(=O)NCCN4CCOCC4)cc3N2)cc1 (stereo unspecified)	6	i	-4%	-1	3%	i
O=C(N/N=C/c1ccc(Br)s1)c1ccco1	-14	i	-3%	-10	-7%	i
CCOC(=O)CN1C(C(=O)c2ccccc2)=C(OC(=O)c2ccccc2)c2ccccc2S1(=O)=O	.	i	.	49*	.	i
CCc1ccc(NC(=O)c2ccnc(C(C)(C)C)c2)cc1	6	21µM*	-3%	-10	-14%	i
COc1ccc(-n2c(C)cc(C(=O)CCl)c2C)cc1	?	?	6.5µM*	-6	2.6µM*	6.5µM*
COc1ccc(-c2nc(CSc3nnc(C)n4c3cc3sccc34)c(C)o2)cc1	.	.	.	-24	.	.
COc1ccc(NC(=S)N(CCC(C)C)C2CCN(C(C)=O)CC2)cc1	3	i	0%	-1	-25%	i

Assay outcomes (PubChem BioAssay)
